Laboratory results published in PubChem BioAssay (EPA / NIEHS).
Inconclusive results are not listed. Calls of active or inactive are those of the source. How the source made its calls: active means hit-call score of the fitted dose curve at least 0.9, where 1 is the maximum; inconclusive means response in the unintended direction; inactive means score below 0.9.

Each compound was assayed against Nuclear receptor subfamily 1 group I member 3 (Homo sapiens) (UniProt Q14994) (assay: ATG_CAR_TRANS: Attagene TRANS-FACTORIAL HepG2 Assay for human Constitutive Androstane Receptor (CAR) (AID 2282969;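 further: activators raise reporter mRNA above DMSO so AC50 marks induction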)). Conditions: HepG2 Attagene TRANS-FACTORIAL CAR reporter.
How it was run: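 Transiently transfected HepG2, multiplex TRANS reporters (CAR-Gal4 chimera driving GAL4-UAS reporter). 24 h dosing. Readout: reporter transcript by RT-PCR + capillary electrophoresis, fluorescence intensity; positive direction vs DMSO.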

Chain of Nuclear receptor subfamily 1 group I member 3 (Homo sapiens) (Q14994 whole entry, looked up, the tested form may be a part): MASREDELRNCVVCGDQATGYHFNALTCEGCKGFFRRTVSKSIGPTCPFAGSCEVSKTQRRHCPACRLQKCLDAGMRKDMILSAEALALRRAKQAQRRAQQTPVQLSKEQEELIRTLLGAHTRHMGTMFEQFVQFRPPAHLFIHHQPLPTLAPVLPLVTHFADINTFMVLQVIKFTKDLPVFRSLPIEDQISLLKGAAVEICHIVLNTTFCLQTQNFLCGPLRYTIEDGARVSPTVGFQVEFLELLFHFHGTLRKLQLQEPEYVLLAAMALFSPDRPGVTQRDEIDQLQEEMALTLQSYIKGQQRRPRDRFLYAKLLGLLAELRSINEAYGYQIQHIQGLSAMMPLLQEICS

outcome, inactive:
CC(C)(C)c1ccc(CCC=O)cc1
NNc1nc(-c2ccc([N+](=O)[O-])cc2)cs1
CCCCc1ccc2ccccc2c1S(=O)(=O)O
NC(=NCCCCCCN=C(N)/N=C(\N)Nc1ccc(Cl)cc1)/N=C(\N)Nc1ccc(Cl)cc1
Nc1cc(Cl)c(-c2cc(Cl)c(N)cc2Cl)cc1Cl
c1cnc2c(c1)ccc1cccnc12
CCC(C)c1nccnc1OC (stereo unspecified)
FC(F)(F)N1C(F)(F)C(F)(F)OC(F)(F)C1(F)F
Cc1cc(=O)oc2cc(O)ccc12
CC1COCc2cc3c(cc21)C(C)(C)C(C)C3(C)C (stereo unspecified)
Oc1cc2ccccc2cc1O
CC(C)C=O
CCOCCOCC
CCOC=C(C(=O)OCC)C(=O)OCC
CCC(=O)C=Cc1ccc(OC)cc1
CCCCCCC(C)(C)C(=O)O
COCN(COC)c1nc(N(COC)COC)nc(N(COC)COC)n1
COc1cc(OC)nc(NC(=O)NS(=O)(=O)Nc2ccccc2C(=O)N(C)C)n1
CCCCCCCCC(C)=O
C=CCOCC(CO)(CO)CO
CCc1cccc(CC)c1NC(=O)C(=O)O
CC[N+](CC)(CC)Cc1ccccc1
Oc1cccc2c(O)cccc12
O=P(O)(O)CCC(F)(F)C(F)(F)C(F)(F)C(F)(F)C(F)(F)C(F)(F)C(F)(F)C(F)(F)F
CCCCCc1ccc(O)cc1
O=C(F)C(F)(F)C(F)(F)C(F)(F)C(=O)F
